Screens: PubChem, several laboratories
TWEAK Fn14 block = inhibitors of TWEAK-Fn14 signaling, primary screen, luciferase reporter cells, uHTS; TWEAK-stimulated Fn14 reporter cells, luciferase luminescence, 8 h; inhibition, % at 10 µM; 2% of 360,000 active; in the data active = inhibition above about 50%
HSF1 inhib = HSF1 inhibitors in luciferase reporter cells, primary screen, cell-based, NIH3T3, luminescence; NIH3T3-HGL HSE-luciferase, MG132-induced, luminescence 8 h; active compounds read low; AID 2098, 2009; activity change, negative = inhibition, % at 7.5 µM (by protocol); 0.77% of 300,000 active;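 active = more than half of replicate wells show activity change below -50%, luminescence cut by over half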;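 also: luciferase reports HSF-1 transcriptional activity via heat shock element; 0% = median of DMSO wells and -100% = zero luminescence signal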
EBV LMP1 NFkB = EBV LMP1-driven NF-kappaB luciferase reporter inhibitors, primary screen, cell-based, luminescence, single point; LMP1-induced NF-kappaB luciferase reporter cells; inhibition, % at 12.5 µM; 0.69% of 350,000 active; AID 504558, 2011; in the data active = inhibition above about 41%;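 also: 0% = neutral control wells and 100% = reference inhibitor control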
HSF-1 act = HSF-1 activators, primary screen, NIH3T3-HGL cells, MG132 stress, luminescence, single point. NIH3T3-HGL HSF-1 luciferase reporter, 8 h; 100% = twice DMSO control signal. activation, % at 9 µM. 1.7% of 300,000 active;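 active = mean replicate activation of at least 50% with a set share of replicates each reaching 50%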;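 also: 0% = median of the neutral control wells and 100% = twice that signal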
HSP90 refold inh = HSP90 inhibitors, primary screen, cell lysate, luminescence; 0.91% of 290,000 active; Rabbit reticulocyte lysate, luciferase refolding luminescence, 3 h; inhibition, % at 5.6 µM; Heat shock protein HSP 90 (rabbit reticulocyte lysate; luciferase refolding);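 active = inhibition above the screen-wide mean plus 3 SD, computed separately per campaign, cut at about 16% in these data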;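 also: 0% = DMSO wells and 100% = 60 µM geldanamycin wells; inhibitors lower the luminescence because luciferase stays unfolded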
TROY signal inh = inhibitors of TROY-driven NF-kB signaling, primary screen, Q293 LMP1-TROYcd cells, NF-kB luciferase, uHTS | Q293 LMP1-TROYcd NF-kB luciferase reporter, 4 h | 0.98% of 360,000 active | inhibition, % at 10 µM;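 active = compounds whose plate-normalised and pattern-corrected inhibition of the luciferase reporter signal at the single screening dose is 50% or more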
An asterisk follows results filed as active; . = no result given. Shown are actives, neighbours in structure and some others; about 4.7% of the full set was active somewhere.

SMILES	TWEAK Fn14 block	HSF1 inhib	EBV LMP1 NFkB	HSF-1 act	HSP90 refold inh	TROY signal inh
CC1=C(C(=O)N2CCCCCC2)CC(CC(=O)NCCCN(C)C)C(=O)N1CCCN1CCCC1=O (stereo not given)	4	.	.	.	.	-31
Cc1nnc(NC(=O)C2CCN(C(=O)c3ccco3)CC2)s1	-1	-1	-4	-3	16*	-9
COc1ccc(C2SCCN2C(=O)c2ccc([N+](=O)[O-])cc2)cc1 (stereo not given)	-15	5	42*	9	2	-4
CC(=O)N(c1ccc2oc(=O)sc2c1)S(=O)(=O)c1ccc(C(=O)O)cc1	34	-60*	-1	-65	-3	1
C=CC[C@@H](CC(=O)N(CCO)Cc1ccccc1)C(=O)N[C@@H](COC(=O)[C@@H](CC=C)Cc1ccc(F)cc1)Cc1c[nH]c2ccccc12	57*	.	7	.	.	45
COc1ccccc1Cn1c(/C=C/c2ccccc2)nc2ccccc21	0	12	-23	29	-3	-53
CN(C)S(=O)(=O)Oc1cccc(C(=O)Nc2cccc(Cl)c2)c1	15	24	-22	40	-3	-8
Nc1nc(CCl)nc(Nc2cccc3ccccc23)n1	23	-77*	.	-79	1	6
CCOC(=O)c1sc(NC(=O)c2ccc(S(=O)(=O)N3CCOCC3)cc2)nc1-c1ccccc1	65*	-2	-2	9	0	33
CC1=C(c2ccccc2)C(O)(c2ccccc2)C(C)C1=O (stereo not given)	2	.	-7	.	.	10
COc1ccccc1N1CCN(C(c2ccc(N(C)C)cc2)c2nnnn2CCc2ccccc2)CC1 (stereo not given)	3	-72*	5	-78	-3	-8
O=C1[C@@H]2Cc3ccccc3CN2C(=O)N1c1cccc(F)c1	34	3	-13	13	0	62*
O=C(Nc1nnc([C@H]2C[C@H](O)[C@@H](CO)O2)s1)C(c1ccccc1)c1ccccc1	1	.	.	.	.	1
Cc1cc(C(=O)N2CCN(c3ccc(C(F)(F)F)cn3)CC2)c(C)o1	-11	-7	13	5	-1	16
O=C(Nc1cccc(-c2ccc(N3CCOCC3)nn2)c1)c1ccccc1	-34	22	-18	36	.	-70
CCOC(=O)c1c(NC(=O)CC2SC(N)=NC2=O)sc2c1CCC(C)C2 (stereo not given)	-15	0	6	1	59*	14
COC(=O)c1ccc(-n2ccnc2)cc1	-2	-7	-16	-10	-2	20
CC(=O)N1CCCc2cc(S(=O)(=O)N3CCCC(C(=O)N4CCN(c5cc(C)ccc5C)CC4)C3)ccc21 (stereo not given)	54*	0	16	-10	-1	44
CSc1ccc(-c2cc3c(c4c2ccn4C)C2CCC3O2)cc1 (stereo not given)	-31	.	.	.	.	1
O=C(NCc1ccco1)c1ccc(OC2CCN(Cc3ccccn3)CC2)cc1	-3	.	-3	.	.	-14
O=C(CC[C@H]1O[C@@H](n2ccc(=O)[nH]c2=O)[C@H](O)[C@@H]1O)NCCc1c[nH]c2ccccc12	-1	.	.	.	.	-13
COc1ccc([C@H]2CN(c3ccc(OC)cc3)C(=O)[C@@H]2CC(=O)Nc2ccccc2)cc1	-9	.	33	.	.	-22
Cc1ccc(F)c(CNC(=O)C2(C)CCCN2C(=O)C(C)C)c1F (stereo not given)	4	.	.	.	.	-4
Cc1ccc(-c2nn3c(C)nnc3c3ccccc23)cc1S(=O)(=O)NC(C)c1ccccc1 (stereo not given)	58*	22	4	35	-1	-8
CC(O)(c1ccccc1)c1nc(-c2ccc(S(C)(=O)=O)cc2)cs1 (stereo not given)	8	.	.	.	.	1
SMILES	TWEAK Fn14 block	HSF1 inhib	EBV LMP1 NFkB	HSF-1 act	HSP90 refold inh	TROY signal inh
Cc1cc(/C=N/NC(=O)c2cccc([N+](=O)[O-])c2)c(C)n1-c1ccc(Cl)cc1Cl	95*	-12	6	-20	-1	.
Cc1c(/C(O)=C2\C(=O)C(=O)N(CCCN(C)C)C2c2cccs2)cnn1-c1ccccc1 (stereo not given)	59*	.	3	.	.	66*
CCc1ccc(-c2nn(-c3ccccc3)cc2C2SCC(=O)N2Cc2ccco2)cc1 (stereo not given)	53*	5	-23	-2	2	1
CC(C)C(=O)Nc1cccc(NC(=O)c2ccc(Cl)cc2Cl)c1	0	-3	-4	10	-2	56*
O=C(O)c1ccc(/C=C2\COc3ccccc3C2=O)cc1	78*	-1	3	2	-4	-6
COc1cc(/C=C/C(=O)N2CCC=CC2=O)cc(OC)c1OC	92*	.	22	.	.	40
COCCNC(=O)C(=O)NCCN1CCOCC1	21	-4	-4	-4	-1	.
COc1ccc(/C=C/C(=O)OCC(=O)Nc2ccc(C)cc2)cc1S(=O)(=O)N1CCOCC1	19	4	-9	12	0	-4
CCc1nnc(NC(=O)C2CCCN(c3nc4ccccc4s3)C2)s1 (stereo not given)	-14	0	-1	-8	-2	13
O=C1c2ccccc2NC(c2cnc3ccccc3n2)N1O (stereo not given)	74*	21	0	17	-2	26
CCCCn1nnnc1C(c1ccccc1)N1CCN(c2c(Cl)cncc2Cl)CC1 (stereo not given)	-2	.	.	.	.	23
COC(=O)c1cccc(NC(=O)Nc2ccc(Cl)c(Cl)c2)c1	60*	-4	18	-1	-7	31
CCOc1cc(CNc2ccc(N3CCOCC3)cc2)cc(Br)c1OCC	18	-26	6	-26	4	24
CC1(C)Cc2c(C#N)c(NCCN3CCOCC3)nc(-c3ccco3)c2CO1	15	7	-7	7	0	-11
CCC(=O)N1CCN(c2cc(C)ccc2C)CC1	76*	-2	2	1	1	-9
CC1CC1C(=O)Nc1nc2ccc(Cl)cc2s1 (stereo not given)	36	44	-46	61*	.	-26
CC(=O)/C(=N\Nc1ccccc1)Sc1cccc2cccnc12	12	167	-18	187*	3	4
O=C(Nc1ccc2c(c1)OCO2)c1csc([C@@H]2O[C@H](CO)[C@H](O)[C@H](O)[C@H]2O)n1	-3	.	.	.	.	-12
Cc1ccc(NC(=O)Cn2ncc(Cl)c(Cl)c2=O)cc1S(=O)(=O)N1CCCCC1	86*	.	-12	.	.	84*
Cc1ccccc1NC(=O)C(Cl)=C(Cl)Cl	12	20	90*	45	-1	-5
CC1(C)CC(=O)c2c(-c3cccs3)n[nH]c2C1	55*	-21	18	-13	5	34
COc1ccc(CN2C(=O)C(Cc3ccccc3)Nc3ncnc(N4CCc5ccccc5C4)c32)cc1 (stereo not given)	.	48	.	71*	.	.
COc1cccc(/C=N/NC(=O)c2c(C)nc3ccc(Cl)cn23)c1O	-32	-4	61*	-8	-5	-3
